What was measured:
[1] = target: T1, Serine/threonine-protein kinase TBK1 (Homo sapiens) (UniProt Q9UHD2); conditions: at 1 µM;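 also: values are mean inhibition of TBK1, screened as part of the GSK published kinase inhibitor set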
T1 sequence (whole entry): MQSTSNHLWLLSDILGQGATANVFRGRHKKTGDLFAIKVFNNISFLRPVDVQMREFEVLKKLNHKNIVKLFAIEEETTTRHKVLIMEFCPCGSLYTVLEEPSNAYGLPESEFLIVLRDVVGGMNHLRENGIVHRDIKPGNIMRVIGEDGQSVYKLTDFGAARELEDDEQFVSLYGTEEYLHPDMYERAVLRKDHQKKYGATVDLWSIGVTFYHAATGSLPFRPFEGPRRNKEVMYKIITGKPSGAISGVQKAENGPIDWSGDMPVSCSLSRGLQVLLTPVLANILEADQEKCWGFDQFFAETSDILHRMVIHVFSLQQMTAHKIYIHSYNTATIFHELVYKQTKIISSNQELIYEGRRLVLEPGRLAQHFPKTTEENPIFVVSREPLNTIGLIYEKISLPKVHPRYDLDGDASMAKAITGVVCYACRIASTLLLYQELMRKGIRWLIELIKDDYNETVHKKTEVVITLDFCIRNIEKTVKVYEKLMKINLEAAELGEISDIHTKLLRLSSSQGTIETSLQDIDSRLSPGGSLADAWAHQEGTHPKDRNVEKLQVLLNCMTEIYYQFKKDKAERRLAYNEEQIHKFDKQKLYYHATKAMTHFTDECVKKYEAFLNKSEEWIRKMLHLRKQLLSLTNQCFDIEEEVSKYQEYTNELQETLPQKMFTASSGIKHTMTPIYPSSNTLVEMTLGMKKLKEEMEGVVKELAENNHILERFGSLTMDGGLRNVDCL

[2] = target: T2, Testis-specific serine/threonine-protein kinase 1 (Homo sapiens) (UniProt Q9BXA7); conditions: at 0.1 µM
T2 sequence (whole entry): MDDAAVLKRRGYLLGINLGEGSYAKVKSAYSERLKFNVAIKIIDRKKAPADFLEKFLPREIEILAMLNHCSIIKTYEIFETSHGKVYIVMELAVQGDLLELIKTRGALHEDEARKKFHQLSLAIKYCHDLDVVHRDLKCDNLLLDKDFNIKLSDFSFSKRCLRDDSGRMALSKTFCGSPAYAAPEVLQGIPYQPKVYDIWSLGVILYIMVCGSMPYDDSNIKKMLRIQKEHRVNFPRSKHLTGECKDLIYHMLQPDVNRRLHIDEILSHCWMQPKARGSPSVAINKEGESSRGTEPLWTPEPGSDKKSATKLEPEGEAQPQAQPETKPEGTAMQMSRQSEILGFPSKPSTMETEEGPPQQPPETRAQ

[3] = target: T2, Testis-specific serine/threonine-protein kinase 1 (Homo sapiens); conditions: at 1 µM
[4] = target: T3, Testis-specific serine/threonine-protein kinase 2 (Homo sapiens) (UniProt Q96PF2); conditions: at 0.1 µM
T3 sequence (whole entry): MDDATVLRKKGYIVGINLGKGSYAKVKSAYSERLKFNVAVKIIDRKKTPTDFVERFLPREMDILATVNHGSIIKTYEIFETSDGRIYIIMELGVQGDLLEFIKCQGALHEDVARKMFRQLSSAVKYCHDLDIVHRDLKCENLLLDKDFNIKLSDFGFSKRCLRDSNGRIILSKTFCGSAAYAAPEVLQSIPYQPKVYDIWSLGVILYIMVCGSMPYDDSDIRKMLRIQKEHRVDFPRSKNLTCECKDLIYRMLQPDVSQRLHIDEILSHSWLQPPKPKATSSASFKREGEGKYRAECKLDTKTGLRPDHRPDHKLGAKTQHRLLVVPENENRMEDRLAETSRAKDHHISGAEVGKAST

[5] = target: T3, Testis-specific serine/threonine-protein kinase 2 (Homo sapiens); conditions: at 1 µM
[6] = target: Casein kinase I isoform alpha (Homo sapiens) (UniProt P48729); conditions: at 0.1 µM
[7] = target: Casein kinase I isoform alpha (Homo sapiens) (UniProt P48729); conditions: at 1 µM
[8] = target: Casein kinase I isoform gamma-1 (Homo sapiens) (UniProt Q9HCP0); conditions: at 0.1 µM
[9] = target: Casein kinase I isoform gamma-1 (Homo sapiens) (UniProt Q9HCP0); conditions: at 1 µM
[10] = target: Casein kinase I isoform gamma-2 (Homo sapiens) (UniProt P78368); conditions: at 0.1 µM;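 also: values are mean inhibition figures reported as part of the GSK PKIS dataset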
Casein kinase I isoform gamma-2 (Homo sapiens), sequence (P78368 whole entry, looked up, canonical isoform): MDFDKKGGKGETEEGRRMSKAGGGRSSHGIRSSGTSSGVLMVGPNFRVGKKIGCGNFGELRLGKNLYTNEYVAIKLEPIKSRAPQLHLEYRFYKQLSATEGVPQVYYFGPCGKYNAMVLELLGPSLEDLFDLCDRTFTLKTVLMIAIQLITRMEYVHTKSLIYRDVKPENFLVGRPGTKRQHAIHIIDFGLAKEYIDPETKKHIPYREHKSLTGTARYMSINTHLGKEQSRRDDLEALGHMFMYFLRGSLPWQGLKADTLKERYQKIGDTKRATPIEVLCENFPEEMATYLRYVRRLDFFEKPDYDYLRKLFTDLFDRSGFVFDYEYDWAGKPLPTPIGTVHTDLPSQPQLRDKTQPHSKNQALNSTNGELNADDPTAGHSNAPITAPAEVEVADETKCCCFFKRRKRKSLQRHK

Casein kinase I isoform alpha (Homo sapiens), sequence (P48729 2-337 limits assumed): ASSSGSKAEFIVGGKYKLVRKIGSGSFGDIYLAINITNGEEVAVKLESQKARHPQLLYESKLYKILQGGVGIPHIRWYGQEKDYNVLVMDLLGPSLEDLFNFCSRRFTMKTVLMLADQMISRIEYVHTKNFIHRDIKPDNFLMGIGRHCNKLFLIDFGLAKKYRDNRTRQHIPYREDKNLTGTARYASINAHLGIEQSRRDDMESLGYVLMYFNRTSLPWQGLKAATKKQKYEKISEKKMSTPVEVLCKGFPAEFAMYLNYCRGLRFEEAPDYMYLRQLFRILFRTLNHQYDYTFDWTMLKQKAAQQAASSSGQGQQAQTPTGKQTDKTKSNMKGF
Casein kinase I isoform gamma-1 (Homo sapiens), sequence (Q9HCP0 whole entry, looked up, canonical isoform): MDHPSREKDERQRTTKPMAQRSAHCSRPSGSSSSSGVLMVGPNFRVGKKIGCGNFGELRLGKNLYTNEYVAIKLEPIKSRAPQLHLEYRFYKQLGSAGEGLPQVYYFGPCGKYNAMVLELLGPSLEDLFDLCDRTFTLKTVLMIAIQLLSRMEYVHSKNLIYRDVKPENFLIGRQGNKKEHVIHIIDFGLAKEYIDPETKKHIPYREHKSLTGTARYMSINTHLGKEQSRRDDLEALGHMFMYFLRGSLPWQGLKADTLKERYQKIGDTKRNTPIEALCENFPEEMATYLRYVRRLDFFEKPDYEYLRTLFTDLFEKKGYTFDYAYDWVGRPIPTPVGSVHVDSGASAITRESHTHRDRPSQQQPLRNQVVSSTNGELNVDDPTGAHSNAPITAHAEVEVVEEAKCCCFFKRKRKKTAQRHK

SMILES	inhibition [1] [%]	inhibition [2] [%]	inhibition [3] [%]	inhibition [4] [%]	inhibition [5] [%]	inhibition [6] [%]	inhibition [7] [%]	inhibition [8] [%]	inhibition [9] [%]	inhibition [10] [%]
NS(=O)(=O)c1ccc(NC=C2C(=O)Nc3ccc4ncsc4c32)cc1	65.6	8.91	33.5	2.62	3.73	4.2	22.3	5.22	18.2	3.58
ON=C1CCc2cc(-c3nc(C4CCNCC4)[nH]c3-c3ccncc3)ccc21	1.68	0.96	0.73	-0.31	-0.97	-0.25	8.55	0.25	1.66	1.32
CCOc1nccc2c1nc(-c1nonc1N)n2CC	6.01	3.94	4.63	2.77	4.45	3.85	2.28	2.65	1.76	1.95
O=C1Nc2ccc(-c3cccnc3)cc2C1=Cc1cc(Br)c(O)c(Br)c1	7.51	2.68	1.29	0.55	-0.14	6.06	3.87	4.05	4.74	2.62
NS(=O)(=O)c1ccc(N/N=C2\C(=O)Nc3ccc(Cl)cc32)cc1	9.93	4.37	6.32	3.29	2.98	3.27	4.21	2.59	3.4	2.56
CCn1c(-c2nonc2N)nc2c(C#CC(C)(C)O)nc(OCCNC)cc21	8.57	5.86	18	1.75	2.65	3.87	8.13	3.33	4.48	3.26
CN(c1ccc(NC(=O)Nc2ccc(OC(F)(F)F)cc2)cc1)c1ccnc(Nc2cccc(S(N)(=O)=O)c2)n1	9.01	1.37	2.44	1.3	1.3	2.69	-0.75	2.75	3.06	2.32
COc1cc2ncn(-c3cc(OCc4ccccc4S(C)(=O)=O)c(C#N)s3)c2cc1OC	83	22.1	69.2	0.6	4.54	3.32	3.58	3.26	4.23	2.02
CC(C)c1ccc(Nc2nccc(-c3cnn4ncccc34)n2)cc1	13.9	3.15	5.95	2.67	0.57	-5.73	12.9	2.02	8.9	3.16
O=S(=O)(CCOCc1ccc(-c2ccc3ncnc(Nc4ccc(OCc5cccc(F)c5)c(Cl)c4)c3c2)o1)c1ccccc1	2.8	2.84	3.29	0.64	1.88	-0.6	-0.08	0.56	1.02	0.09
Cc1cc(-c2ccccn2)cc(C)c1/C=C/c1cncc(-c2nn[nH]n2)c1	2.21	4.23	4.46	1.85	2.37	3.47	7.87	6.09	4.39	2.75
CCS(=O)(=O)c1ccc(OC)c(Nc2ncc(-c3cccc(OC)c3)o2)c1	9.22	1.15	-0.25	1.31	-3.49	1.44	6.31	2.59	6.2	1.91
COc1cc(/C=N/Nc2ncnc3c2cnn3C(C)C)ccc1O	6.12	1.68	1.76	0.77	1.4	-0.04	0.99	1.74	3.2	1.49
Nc1nccc(C#Cc2cncnc2Nc2ccc(OCc3cccc(F)c3)c(Cl)c2)n1	9.39	2.97	1.86	1.69	-1.18	4.12	5.01	3.44	4.16	2.25
CN(C)C(=O)O[C@H]1CN[C@H](C#Cc2cc3ncnc(Nc4ccc(OCc5cccc(F)c5)c(Cl)c4)c3s2)C1	4.42	1.61	0.19	0.42	-1.25	-3.89	2.94	1.92	2.06	2.17
COC(=O)c1cncc(/C=C/c2c(C)cc(O)cc2C)c1	3.98	2.95	5.68	0.9	0.8	1.49	4.06	3.02	4.65	2.68
COc1ccc2ncnc(Nc3ccc(OCc4ccccc4)cc3)c2c1	1.27	1.95	3.16	0.6	2.34	6.26	8.76	1.48	2.76	1.66

SMILES	inhibition [1] [%]	inhibition [2] [%]	inhibition [3] [%]	inhibition [4] [%]	inhibition [5] [%]	inhibition [6] [%]	inhibition [7] [%]	inhibition [8] [%]	inhibition [9] [%]	inhibition [10] [%]
CS(=O)(=O)Nc1cccc(-c2ccc3c(NC(=O)C4CC4)n[nH]c3c2)c1	3.56	1.06	0.45	0.02	-1.13	1.72	1.75	0.64	3.47	-0.83
O=C1Nc2ccccc2/C1=C/Nc1ccc2[nH]c(=O)[nH]c2c1	21.2	4.5	8.92	3.14	4.56	8.75	21.8	4.87	7.45	3.6
CC(C)c1ccc2c(c1)NC(=O)/C2=N/Nc1ccc(S(N)(=O)=O)cc1	-0.26	-0.2	1.24	0.12	0.46	0.06	0.18	0.11	0.56	0.63
COc1cc2ncnc(Nc3ccc4c(cnn4Cc4ccccc4)c3)c2cc1OC	1.45	2.62	3.63	0.21	0.75	1.02	1.16	1.64	2.33	1.06
CN(C)CCCn1c(-c2nonc2N)nc2cnccc21	6.08	3.44	7.78	0.64	0.45	5.03	6.31	4.45	5.34	3.15
Cc1ccc2c(-c3ccnc(Nc4cccc(C(F)(F)F)c4)n3)c(-c3ccccc3)nn2n1	4.86	3.88	4.11	1.4	2.15	15.3	59.2	5	14	3.82
NS(=O)(=O)c1cccc(-c2cc3ccncc3cc2OCc2ccccc2)c1	6.61	2.13	0.96	2.68	0.84	0.06	3.92	4.57	4.83	3.06
O=C(Nc1ccc(Oc2ccc3[nH]c(NC(=O)c4ccco4)nc3c2)cc1)Nc1cc(C(F)(F)F)ccc1F	0.97	0.73	0.2	0.45	-0.72	0.72	1.23	-3.78	-2.12	-4.05
COC(=O)Nc1nc2cc(Oc3ccc(NC(=O)Nc4cccc(Br)c4)cc3)ccc2[nH]1	3.82	2.91	2.52	2.72	2.43	4.89	9.35	1.77	2.02	0.89
Cc1ccc(O)cc1Nc1ccnc2ccc(S(C)(=O)=O)cc12	9.14	3.95	4.63	2.41	3.33	11.9	43.8	4.05	7.45	4.13
COc1cccc(-n2nc(C)c3c(N/N=C(\C)c4ccncc4)ncnc32)c1	-1.57	1.47	1.88	-0.53	-0.42	-1.81	0.17	0.02	0.62	0.14
CS(=O)(=O)CCNCc1nc(-c2ccc3ncnc(Nc4ccc(OCc5cccc(C(F)(F)F)c5)cc4)c3c2)cs1	0.57	2.83	2.19	0.45	0.58	0.49	4.64	1.2	2.03	0.96
NC(=O)c1sc(-n2cnc3ccccc32)cc1OCc1ccccc1Br	2.68	3.19	4.53	0.6	1.24	2.22	7.23	3.55	5.15	3.34
Nc1nccc(-c2c(-c3ccc(F)cc3)ncn2CCCN2CCOCC2)n1	4.85	3.5	3.45	2.07	2.83	6.3	27.3	3.45	5.49	2.84
Oc1cccc(-c2nc(-c3ccccc3)[nH]c2-c2ccncc2)c1	2.77	5.01	2.8	3.51	2.57	12.6	23.9	2.26	3.29	2.14
NC(=O)c1cccc(Nc2nccc(Nc3cccc(F)c3)n2)c1	6.93	-0.18	0.75	0.59	-0.96	-0.75	1.32	0.88	1.67	0.97
